Assay [1] deals with Serine/threonine-protein kinase 33 (Homo sapiens) (UniProt Q9BYT3). To be noted: at 1 µM.
For assay [2] the target is unchanged. To be noted: at 10 µM.
The target of assay [3] is Serine/threonine-protein kinase PLK2 (Homo sapiens) (UniProt Q9NYY3). The following applies: at 1 µM.
The target is the same in assay [4]. To be noted: at 10 µM.
In assay [5] the target is Tyrosine-protein kinase SYK (Homo sapiens) (UniProt P43405). To be noted: at 1 µM.
The target is the same in assay [6]. To be noted: at 10 µM.
In assay [7] the target is T1, Mitogen-activated protein kinase kinase kinase 7 (Homo sapiens) (UniProt O43318).
T1 sequence (whole entry): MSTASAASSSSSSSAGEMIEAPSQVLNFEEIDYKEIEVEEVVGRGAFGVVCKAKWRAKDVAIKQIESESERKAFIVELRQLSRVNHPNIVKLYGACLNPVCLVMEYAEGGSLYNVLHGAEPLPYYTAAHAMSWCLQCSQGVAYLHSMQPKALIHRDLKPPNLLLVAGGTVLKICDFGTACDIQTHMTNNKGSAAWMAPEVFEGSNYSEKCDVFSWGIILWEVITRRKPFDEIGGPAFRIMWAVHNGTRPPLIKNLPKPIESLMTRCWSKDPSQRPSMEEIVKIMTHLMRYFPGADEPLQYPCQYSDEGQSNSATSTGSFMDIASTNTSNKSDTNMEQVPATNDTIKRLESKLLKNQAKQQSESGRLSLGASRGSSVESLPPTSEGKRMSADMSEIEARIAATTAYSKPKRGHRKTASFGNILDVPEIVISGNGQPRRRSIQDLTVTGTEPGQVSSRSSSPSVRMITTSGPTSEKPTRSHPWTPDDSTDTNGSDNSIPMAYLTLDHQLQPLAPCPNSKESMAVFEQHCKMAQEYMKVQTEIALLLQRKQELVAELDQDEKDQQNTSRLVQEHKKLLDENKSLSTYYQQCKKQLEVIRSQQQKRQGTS
The following applies: at 1 µM.

Assay [8] concerns the target T1, Mitogen-activated protein kinase kinase kinase 7 (Homo sapiens). To be noted: at 10 µM.
Assay [9] has as its target T2, Serine/threonine-protein kinase TAO1 (Homo sapiens) (UniProt Q7L7X3).
T2 sequence (whole entry): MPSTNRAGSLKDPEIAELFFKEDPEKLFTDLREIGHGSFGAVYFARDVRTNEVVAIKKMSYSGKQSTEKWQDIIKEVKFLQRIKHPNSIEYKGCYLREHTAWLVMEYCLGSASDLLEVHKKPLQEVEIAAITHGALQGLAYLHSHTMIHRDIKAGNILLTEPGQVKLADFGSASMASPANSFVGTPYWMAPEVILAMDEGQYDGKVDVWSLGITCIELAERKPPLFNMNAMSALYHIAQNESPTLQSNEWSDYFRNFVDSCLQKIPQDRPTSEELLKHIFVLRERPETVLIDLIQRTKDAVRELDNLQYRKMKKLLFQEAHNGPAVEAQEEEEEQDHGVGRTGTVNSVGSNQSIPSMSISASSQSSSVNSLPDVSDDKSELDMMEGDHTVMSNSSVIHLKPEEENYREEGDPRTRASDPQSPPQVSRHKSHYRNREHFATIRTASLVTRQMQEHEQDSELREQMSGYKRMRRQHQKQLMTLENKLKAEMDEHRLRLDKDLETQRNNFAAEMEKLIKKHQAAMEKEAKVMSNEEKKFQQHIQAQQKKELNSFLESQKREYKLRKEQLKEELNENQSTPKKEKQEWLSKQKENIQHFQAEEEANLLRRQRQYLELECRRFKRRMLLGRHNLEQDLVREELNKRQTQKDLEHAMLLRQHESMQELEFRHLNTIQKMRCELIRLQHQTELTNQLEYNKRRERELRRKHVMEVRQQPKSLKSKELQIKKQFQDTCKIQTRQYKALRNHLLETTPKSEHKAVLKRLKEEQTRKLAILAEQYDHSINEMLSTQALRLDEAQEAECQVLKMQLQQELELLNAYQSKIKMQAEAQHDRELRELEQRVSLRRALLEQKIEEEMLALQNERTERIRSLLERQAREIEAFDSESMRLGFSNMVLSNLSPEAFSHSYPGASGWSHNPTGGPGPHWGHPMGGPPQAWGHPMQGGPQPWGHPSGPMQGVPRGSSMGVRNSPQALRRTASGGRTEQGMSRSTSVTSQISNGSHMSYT
To be noted: at 1 µM.

Assay [10] has as its target T2, Serine/threonine-protein kinase TAO1 (Homo sapiens). To be noted: at 10 µM.
The target in assay [11] is T3, Serine/threonine-protein kinase TAO2 (Homo sapiens) (UniProt Q9UL54).
T3 sequence (whole entry): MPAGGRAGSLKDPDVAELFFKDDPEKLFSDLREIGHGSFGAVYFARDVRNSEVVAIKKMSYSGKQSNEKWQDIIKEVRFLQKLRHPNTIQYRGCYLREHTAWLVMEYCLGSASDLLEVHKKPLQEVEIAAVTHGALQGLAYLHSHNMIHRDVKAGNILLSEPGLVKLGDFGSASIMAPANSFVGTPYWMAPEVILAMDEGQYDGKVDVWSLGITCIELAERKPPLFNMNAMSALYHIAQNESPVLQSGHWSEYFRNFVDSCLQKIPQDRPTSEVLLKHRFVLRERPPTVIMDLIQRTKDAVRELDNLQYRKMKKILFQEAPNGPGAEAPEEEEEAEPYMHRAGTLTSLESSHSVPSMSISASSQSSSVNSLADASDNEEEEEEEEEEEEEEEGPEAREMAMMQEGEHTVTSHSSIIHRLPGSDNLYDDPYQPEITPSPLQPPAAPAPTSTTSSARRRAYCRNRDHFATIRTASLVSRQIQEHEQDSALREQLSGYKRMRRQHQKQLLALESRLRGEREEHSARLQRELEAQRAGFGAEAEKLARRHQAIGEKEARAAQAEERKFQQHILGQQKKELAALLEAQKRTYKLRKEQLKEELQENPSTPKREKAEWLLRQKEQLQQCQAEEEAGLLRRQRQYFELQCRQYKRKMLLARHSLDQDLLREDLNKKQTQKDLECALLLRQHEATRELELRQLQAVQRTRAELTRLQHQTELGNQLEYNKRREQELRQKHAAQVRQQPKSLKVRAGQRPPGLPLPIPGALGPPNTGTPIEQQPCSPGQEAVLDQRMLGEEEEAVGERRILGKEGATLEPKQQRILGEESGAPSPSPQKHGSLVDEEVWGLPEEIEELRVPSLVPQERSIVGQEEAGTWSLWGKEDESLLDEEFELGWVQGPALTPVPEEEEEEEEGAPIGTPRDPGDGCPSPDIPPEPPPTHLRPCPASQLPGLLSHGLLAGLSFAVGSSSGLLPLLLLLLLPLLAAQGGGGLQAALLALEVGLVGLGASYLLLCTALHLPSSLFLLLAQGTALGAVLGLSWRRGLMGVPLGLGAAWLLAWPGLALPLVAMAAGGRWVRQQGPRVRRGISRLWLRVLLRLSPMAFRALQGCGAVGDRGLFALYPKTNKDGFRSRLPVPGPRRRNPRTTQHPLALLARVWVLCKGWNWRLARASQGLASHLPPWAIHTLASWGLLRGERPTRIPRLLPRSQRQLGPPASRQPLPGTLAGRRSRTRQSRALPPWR
The following applies: at 1 µM.

The target of assay [12] is T3, Serine/threonine-protein kinase TAO2 (Homo sapiens). The following applies: at 10 µM.
For assay [13], the target named is T4, Serine/threonine-protein kinase TAO3 (Homo sapiens) (UniProt Q9H2K8).
T4 sequence (whole entry): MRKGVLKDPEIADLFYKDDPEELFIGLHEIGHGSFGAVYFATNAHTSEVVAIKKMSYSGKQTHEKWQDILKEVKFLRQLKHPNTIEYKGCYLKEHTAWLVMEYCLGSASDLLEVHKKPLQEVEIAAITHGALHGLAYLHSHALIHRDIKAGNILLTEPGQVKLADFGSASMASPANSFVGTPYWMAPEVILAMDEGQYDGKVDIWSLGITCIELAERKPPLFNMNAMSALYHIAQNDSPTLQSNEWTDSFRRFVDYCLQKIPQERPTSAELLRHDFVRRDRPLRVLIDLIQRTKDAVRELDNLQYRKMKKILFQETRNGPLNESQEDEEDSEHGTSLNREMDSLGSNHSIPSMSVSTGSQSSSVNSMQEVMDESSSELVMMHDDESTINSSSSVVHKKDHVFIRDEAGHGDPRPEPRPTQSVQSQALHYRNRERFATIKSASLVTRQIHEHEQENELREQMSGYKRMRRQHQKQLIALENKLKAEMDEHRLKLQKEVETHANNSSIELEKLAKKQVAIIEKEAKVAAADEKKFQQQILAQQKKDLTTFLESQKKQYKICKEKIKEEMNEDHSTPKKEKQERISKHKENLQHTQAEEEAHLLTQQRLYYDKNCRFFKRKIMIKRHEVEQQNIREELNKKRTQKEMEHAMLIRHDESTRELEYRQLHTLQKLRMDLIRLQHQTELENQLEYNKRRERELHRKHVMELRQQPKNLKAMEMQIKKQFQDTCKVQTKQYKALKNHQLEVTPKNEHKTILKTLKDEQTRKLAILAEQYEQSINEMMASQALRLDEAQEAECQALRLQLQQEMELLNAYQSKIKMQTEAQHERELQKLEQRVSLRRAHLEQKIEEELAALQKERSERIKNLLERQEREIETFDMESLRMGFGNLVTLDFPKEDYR
To be noted: at 1 µM.

Assay [14] deals with T4, Serine/threonine-protein kinase TAO3 (Homo sapiens). To be noted: at 10 µM.
The target in assay [15] is T5, Serine/threonine-protein kinase TBK1 (Homo sapiens) (UniProt Q9UHD2).
T5 sequence (whole entry): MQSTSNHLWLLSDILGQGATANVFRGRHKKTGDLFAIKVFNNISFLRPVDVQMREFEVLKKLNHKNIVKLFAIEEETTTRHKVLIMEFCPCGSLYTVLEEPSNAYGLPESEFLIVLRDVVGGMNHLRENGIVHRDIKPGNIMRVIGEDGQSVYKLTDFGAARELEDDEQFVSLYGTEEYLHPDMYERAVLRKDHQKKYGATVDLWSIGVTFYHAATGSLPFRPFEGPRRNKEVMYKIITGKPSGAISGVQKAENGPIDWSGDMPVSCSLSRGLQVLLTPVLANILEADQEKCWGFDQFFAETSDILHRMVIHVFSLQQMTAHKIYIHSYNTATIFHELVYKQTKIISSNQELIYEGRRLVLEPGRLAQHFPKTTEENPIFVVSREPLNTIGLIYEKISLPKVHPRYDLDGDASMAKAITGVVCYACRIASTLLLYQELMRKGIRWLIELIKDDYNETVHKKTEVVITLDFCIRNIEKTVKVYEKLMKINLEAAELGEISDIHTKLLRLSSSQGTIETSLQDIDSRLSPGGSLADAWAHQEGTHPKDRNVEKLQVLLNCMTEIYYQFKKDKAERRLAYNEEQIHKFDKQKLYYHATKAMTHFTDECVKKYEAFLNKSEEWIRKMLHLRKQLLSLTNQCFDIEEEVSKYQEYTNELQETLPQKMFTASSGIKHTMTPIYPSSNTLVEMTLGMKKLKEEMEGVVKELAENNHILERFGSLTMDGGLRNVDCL
The following applies: at 1 µM.

Assay [16] concerns the target T5, Serine/threonine-protein kinase TBK1 (Homo sapiens). The following applies: at 10 µM.
In assay [17] the target is T6, TGF-beta receptor type-1 (Homo sapiens) (UniProt P36897).
T6 sequence (whole entry): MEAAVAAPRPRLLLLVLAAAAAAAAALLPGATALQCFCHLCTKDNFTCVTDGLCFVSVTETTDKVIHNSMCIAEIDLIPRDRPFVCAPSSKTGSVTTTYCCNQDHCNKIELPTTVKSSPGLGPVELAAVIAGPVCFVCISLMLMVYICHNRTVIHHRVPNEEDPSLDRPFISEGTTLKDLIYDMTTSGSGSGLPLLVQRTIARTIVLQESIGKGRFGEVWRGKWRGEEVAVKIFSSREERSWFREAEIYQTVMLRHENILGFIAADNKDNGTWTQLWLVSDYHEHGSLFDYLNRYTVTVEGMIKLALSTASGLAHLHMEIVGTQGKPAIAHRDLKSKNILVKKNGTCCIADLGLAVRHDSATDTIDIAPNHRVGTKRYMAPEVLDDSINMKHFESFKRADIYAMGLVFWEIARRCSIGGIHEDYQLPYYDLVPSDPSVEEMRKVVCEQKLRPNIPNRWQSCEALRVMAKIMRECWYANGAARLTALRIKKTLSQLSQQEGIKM
The following applies: at 1 µM.

Assay [18] deals with T6, TGF-beta receptor type-1 (Homo sapiens). To be noted: at 10 µM.
Assay [19] addresses Insulin-like growth factor 1 receptor (Homo sapiens) (UniProt P08069). The following applies: at 1 µM.
Assay [20] has the same target. The following applies: at 10 µM.

Sequence of Serine/threonine-protein kinase 33 (Homo sapiens) (Q9BYT3 whole entry, looked up): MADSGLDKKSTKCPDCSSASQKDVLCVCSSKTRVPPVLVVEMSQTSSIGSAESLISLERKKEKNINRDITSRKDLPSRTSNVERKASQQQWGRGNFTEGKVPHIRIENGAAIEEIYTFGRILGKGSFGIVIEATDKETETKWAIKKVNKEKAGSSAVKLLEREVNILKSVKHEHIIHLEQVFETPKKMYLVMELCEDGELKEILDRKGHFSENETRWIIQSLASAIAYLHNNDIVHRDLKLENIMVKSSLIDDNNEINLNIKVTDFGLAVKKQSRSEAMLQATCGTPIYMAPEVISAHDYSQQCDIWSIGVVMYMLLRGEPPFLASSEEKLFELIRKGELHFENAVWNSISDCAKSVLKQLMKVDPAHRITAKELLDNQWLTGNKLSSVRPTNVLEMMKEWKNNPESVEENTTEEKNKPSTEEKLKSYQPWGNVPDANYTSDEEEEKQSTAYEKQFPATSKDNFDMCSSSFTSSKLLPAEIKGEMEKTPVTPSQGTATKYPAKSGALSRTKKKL
Sequence of Serine/threonine-protein kinase PLK2 (Homo sapiens) (Q9NYY3 whole entry, looked up): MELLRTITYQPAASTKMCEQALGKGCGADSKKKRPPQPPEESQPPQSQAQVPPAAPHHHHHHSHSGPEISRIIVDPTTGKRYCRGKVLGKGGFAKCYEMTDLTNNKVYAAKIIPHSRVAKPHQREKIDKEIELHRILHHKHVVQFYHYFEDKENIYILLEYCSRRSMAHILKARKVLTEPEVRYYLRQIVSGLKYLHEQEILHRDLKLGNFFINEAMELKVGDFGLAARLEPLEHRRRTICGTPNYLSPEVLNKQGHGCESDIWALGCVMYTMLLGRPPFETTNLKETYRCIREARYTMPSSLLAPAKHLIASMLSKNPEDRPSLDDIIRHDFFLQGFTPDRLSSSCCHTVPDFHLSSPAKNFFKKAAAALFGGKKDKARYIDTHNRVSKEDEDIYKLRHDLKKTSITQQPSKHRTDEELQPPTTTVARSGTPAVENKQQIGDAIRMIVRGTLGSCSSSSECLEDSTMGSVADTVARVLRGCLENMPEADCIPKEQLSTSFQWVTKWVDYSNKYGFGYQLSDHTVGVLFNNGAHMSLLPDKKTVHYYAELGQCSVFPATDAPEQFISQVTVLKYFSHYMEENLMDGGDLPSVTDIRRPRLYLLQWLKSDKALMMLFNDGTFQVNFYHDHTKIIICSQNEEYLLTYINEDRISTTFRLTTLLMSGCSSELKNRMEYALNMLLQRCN
Sequence of Insulin-like growth factor 1 receptor (Homo sapiens) (P08069 31-736 limits assumed): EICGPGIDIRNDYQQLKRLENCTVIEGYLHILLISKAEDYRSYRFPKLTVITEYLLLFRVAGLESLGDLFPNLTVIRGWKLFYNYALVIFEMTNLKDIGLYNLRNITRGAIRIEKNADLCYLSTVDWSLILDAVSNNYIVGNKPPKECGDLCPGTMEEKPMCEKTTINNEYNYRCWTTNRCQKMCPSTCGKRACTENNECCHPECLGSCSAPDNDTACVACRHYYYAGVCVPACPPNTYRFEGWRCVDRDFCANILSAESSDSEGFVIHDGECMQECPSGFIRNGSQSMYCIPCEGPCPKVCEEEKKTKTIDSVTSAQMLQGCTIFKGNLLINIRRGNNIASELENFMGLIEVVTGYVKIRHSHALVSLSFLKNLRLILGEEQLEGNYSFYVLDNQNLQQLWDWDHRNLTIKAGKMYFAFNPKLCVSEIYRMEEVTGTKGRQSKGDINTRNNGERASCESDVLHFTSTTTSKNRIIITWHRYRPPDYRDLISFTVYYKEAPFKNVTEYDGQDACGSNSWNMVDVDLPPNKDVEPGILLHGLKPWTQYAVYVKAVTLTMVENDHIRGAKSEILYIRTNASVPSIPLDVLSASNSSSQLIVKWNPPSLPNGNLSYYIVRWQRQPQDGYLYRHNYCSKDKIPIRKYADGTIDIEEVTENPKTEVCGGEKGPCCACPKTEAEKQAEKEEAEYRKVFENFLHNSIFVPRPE
Sequence of Insulin-like growth factor 1 receptor (Homo sapiens) (P08069 741-1367 limits assumed): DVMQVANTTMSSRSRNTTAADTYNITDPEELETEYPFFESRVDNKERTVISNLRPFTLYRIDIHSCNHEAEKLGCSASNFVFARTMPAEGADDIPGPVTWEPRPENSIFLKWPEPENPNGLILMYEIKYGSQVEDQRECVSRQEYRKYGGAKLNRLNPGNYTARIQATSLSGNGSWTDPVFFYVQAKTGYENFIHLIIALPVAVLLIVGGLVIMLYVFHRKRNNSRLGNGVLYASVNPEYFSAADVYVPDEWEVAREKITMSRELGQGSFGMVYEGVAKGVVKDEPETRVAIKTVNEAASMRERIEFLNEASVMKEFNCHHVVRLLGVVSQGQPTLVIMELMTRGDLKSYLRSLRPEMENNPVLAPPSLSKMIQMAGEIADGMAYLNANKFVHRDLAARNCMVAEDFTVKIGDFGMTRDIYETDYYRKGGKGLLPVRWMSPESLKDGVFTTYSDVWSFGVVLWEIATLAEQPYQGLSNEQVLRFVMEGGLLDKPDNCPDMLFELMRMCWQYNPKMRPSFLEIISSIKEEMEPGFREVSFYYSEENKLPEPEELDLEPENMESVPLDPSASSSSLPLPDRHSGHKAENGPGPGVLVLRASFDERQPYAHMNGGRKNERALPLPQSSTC

Turning to `O=C1Nc2ccc3ncsc3c2/C1=C/c1c[nH]cn1`, the residual activity in assay [1] is 62%; in [2], 25%; in [3], 49%; in assay [4] it was 17%; in assay [5], 101%; in [6], 53%. The residual activity in assay [7] worked out at 16%; in assay [8] it was 1%; in [9], 11%; in [10], 0%; in assay [11], 33%; in assay [12], 10%. Also, the residual activity in assay [13] worked out at 17%; in assay [14] it was 6%; in [15], 7%; in assay [16], 0%; in assay [17], 68%; in assay [18], 38%. For the same molecule, the residual activity in assay [19] was determined as 94%; in assay [20] it was 60%.
`COC(=O)[C@@]1(O)C[C@H]2O[C@]1(C)n1c3ccccc3c3c4c(c5c6ccccc6n2c5c31)C(=O)NC4`: the residual activity was 7% in assay [1]; 0% in assay [2]; 36% in [4]; 1% in assay [5]; 2% in assay [6]; -1% in assay [7]. The residual activity is -5% in assay [8]; 5% in assay [9]; 3% in assay [10]; 16% in assay [11]; 2% in [12]; 10% in assay [13]. Further, the residual activity was 3% in [14]; -1% in assay [15]; 3% in assay [16]; 49% in assay [17]; 8% in assay [18]; 23% in [19]. Further, in assay [20], the residual activity was found to be 3%.

For the origin of these results see ChEMBL document CHEMBL2218924, “A broad activity screen in support of a chemogenomic map for kinase signalling research and drug discovery” (Biochem J, 2013).
